Potency data for 48 compounds are collected here from PubChem BioAssay AID1347076 (National Center for Advancing Translational Sciences (NCATS), 2019).

The whole screen tested about 400,000 compounds, of which about 13,000 (3.2%) were called active. Entries that show only a call come without a potency. Not shown: some 18% with an inconclusive outcome. Calls come from the whole dose curve; as a rule, active = well fitted cell-killing curve with a large enough effect; inconclusive = small, poorly fitted or top-dose-only effect, or effect the other way; inactive = flat fitted curve, though single readings scatter. Only a selection was taken, and actives are over-represented in it overall.
Potency is the fitted concentration of half-maximal effect.

This experiment in a line: qHTS assay for MDR1-selective chemotherapeutics: Primary screen using the drug-selected MDR subline cells KB-V1. Note: nearly all actives have a fitted effect of over 60% in size. Particulars: KB-V1 MDR cells viability, CellTiter-Glo, 72 h; series mostly up to 46.1 µM. From the text: A prime difficulty in effectively treating cancer is the development of cellular resistance to multiple structurally unrelated anticancer drugs, a phenomenon known as multidrug resistance (MDR). […] Numerous strategies to overcome P-gp-mediated MDR have been explored, including the design of drugs that evade recognition and efflux, and development of inhibitors to block efflux and restore drug accumulation. […] An alternative approach is to exploit resistance by identifying drugs that target MDR cells over the non-resistant parental cells from which they were selected. […] The development of MDR1-selective agents represents a new strategy for resolving multidrug resistance, as it remains a long-standing clinical challenge for cancer chemotherapy.
Our goal is to identify compounds that selectively kill P-gp-expressing MDR cells. We will identify MDR1-selective compounds by comparing toxicity of compounds in the screening library against parental, drug-naive (KB-3-1) adenocarcinoma cells as well as their drug-selected MDR sub-line (KB-V1). The differential toxicity of compounds against these two cell lines will be used to identify MDR1-selective compounds, whose cytotoxicity is potentiated, rather than diminished, by P-gp expression. This assay will be utilized to conduct a quantitative high-throughput screen (qHTS) in collaboration with the NIH Chemical Genomics Center to identify selective agents, and probe hits arising from the screen will be validated using secondary assays and characterized through a well-established follow-up research program. This screen was run against the entire NCGC library collection of about 400,000 compounds.
NIH Molecular Libraries Probe Production Network [MLPCN]
NIH Chemical Genomics Center [NCGC]
PI: Michael Gottesman, National Cancer Institute, NIH
Briefly, 5 microL of media containing either KB-V1 cells (columns 1-2, 4-48) are dispensed into Greiner white, treated solid-bottom 1536-well assay plates (media-only control is added to column 3). Compounds are then transferred via Kalypsys pin tool equipped with 1536-pin array (10 nL slotted pins, V&P Scientific, San Diego, CA). Following addition of compound, the plates are incubated at 37 degrees C for 72 hours. CellTiter-Glo (2.5 µL/well) is then added, and the plates are read in a ViewLux reader (Perkin-Elmer, clear luminescence filter, 1 second exposure, 1x binning) following a 10 minute incubation. All cells are dispensed in DMEM phenol-red free media containing 10% FBS.
Library plates were screened starting from the lowest and proceeding to the highest concentration. Vehicle-only plates, with DMSO being pin-transferred to columns 5-48, will be inserted uniformly at the beginning and the end of each library in order to monitor and record any shifts in the background, which can be affected by reagent dispensers or loss in enzyme activity over time. Screening data will be corrected, normalized, and concentration-effect relationships will be derived by using publicly-available NCGC, NCATS curve fitting algorithms (http://ncgc.nih.gov/pub/openhts).
In general terms: In qHTS, concentration-response curves come from the screen itself.
On to `Cc1cccc(C(=O)N2CCc3cc(CNC(=O)Cc4ccc(F)cc4)ccc32)c1`, for which the Potency result is “inactive”.
The same measure for `Cc1ccc(NC(=O)CNCc2ccccn2)cc1S(=O)(=O)N(C)C`: “inactive”.
For the compound `COc1ccc(CCNC(=O)Cn2c(=O)n(-c3ccccc3)c(=O)c3c(C)c(C)sc32)cc1OC`, the Potency entry is “inactive”.
In the case of `CC(C)NC(=O)C1(C)CCCCN1Cc1cccc(C(F)(F)F)c1` (stereo not drawn) it was “inactive”; in that of `CC1(C)CC2CC(C)(CN2c2ncnc3ccc(Br)cc23)C1` (stereo not drawn), 2.59 µM (active).
The same measure for `CCc1c(-c2ccc(F)cc2)ncn1Cc1cccc(-c2ccccc2)c1`: 23.1 µM (active); for `C(=Nc1ccc(/C=C/c2ccnc3ccccc23)cc1)c1cc2c3c(c1)CCCN3CCC2`: “inactive”; for `O=C(O)C1=C(C(=O)O)C2CCC1C2`: “inactive”.
The same measure for `CSc1ccc(S(=O)(=O)N2CCC(C(=O)NCCc3ccccc3)CC2)cc1`: “inactive”; for `N=c1n(Cc2ccc(Cl)cc2)c2ccccc2n1CC(O)c1ccco1` (stereo not drawn): 20.6 µM (active); for `CCc1nc2nc(C)cc(Nc3ccc(F)c(Cl)c3)n2n1`: “inactive”.
For the compound `Cc1ccnc(N2CCCC(C(=O)NC3CC3)C2)n1` (stereo not drawn), the Potency result was “inactive”.
In the case of `CCCCNC(=O)c1ccccc1NC(=O)C1=C(C)OCCS1` it was “inactive”; in that of `O=C(CSc1nc(C2CC2)nc2ccccc12)Nc1cccc(O)c1`, “inactive”.
Take `COc1cccc(C(=O)Nc2nnc(S(=O)(=O)N(C)c3ccccc3)s2)c1`: the Potency entry was “inactive”.
Consider `Oc1ccccc1-c1nc2ccc(Cl)cn2c1Nc1ccc2c(c1)OCCO2`, for which the Potency result was “inactive”.
As to `CC(O)(c1cccc(F)c1)c1nc(-c2ccc3c(c2)OCO3)cs1` (stereo not drawn), the Potency entry was “inactive”.
On to `CSc1nc(N(C)NC(=O)c2cccc(C)c2)c2ccccc2n1`, for which the Potency was 0.206 µM (active).
In the case of `CN1CCN(CCCCOc2ccccc2-c2ccccc2)CC1` it was “inactive”; in that of `Clc1cccc[n+]1CCCC[n+]1ccccc1Cl`, “inactive”.
In the case of `COc1ccccc1-c1cc2nc(NCc3cccc(Cl)c3)ccn2n1` it was “inactive”; in that of `COC(=O)c1cc(NC(=O)CCS(=O)(=O)c2cc(Br)cc3c2N(C(=O)C2CC2)CC3)cc(C(=O)OC)c1`, “inactive”.
Take `CC(C)NC(=O)C1CCC(Cn2c(=O)c3sccc3n(Cc3ccc(F)cc3)c2=O)CC1` (stereo not drawn): the Potency result was “inactive”.
In the case of `O=[N+]([O-])c1ccc2[nH]c3c(c2c1)CCCC3O` (stereo not drawn) it was 20.6 µM (active); in that of `Cc1cccc(OCCSc2nc3ccccc3n2CC(=O)N2CCCCC2)c1C`, “inactive”.
The same measure for `Cc1cccc(N(Cc2ccccc2)C(=O)c2cc(S(=O)(=O)N3CCOCC3)ccc2F)c1`: “inactive”.
On to `O=NN(CCCl)C(=O)NCCc1cccc[n+]1[O-]`, for which the Potency entry is “inactive”.
In the case of `COc1ccc(C(CNC(=O)CSc2ccccc2)N2CCOCC2)cc1` (stereo not drawn) it was “inactive”.
Turning to `CCCS(=O)(=O)NC(=O)C1(C)CCCN(C(=O)c2cc(C)on2)C1` (stereo not drawn), the Potency entry is “inactive”.
In the case of `OC[C@@H]1CN(C2CCCC2)C[C@H](n2cnc3c(NC4CCC4)ncnc32)O1` it was “inactive”.
Turning to `O=C(O)C1=C/C(=C/C=[N+]2c3cc(O)c(O[C@H]4OC(CO)[C@@H](O)[C@@H](O)[C@@H]4O)cc3C[C@@H]2C(=O)[O-])C[C@H](C(=O)O)N1` (stereo partly drawn), the Potency entry is “inactive”.
The same measure for `Cc1ccc2nc(-c3ccc(O)cc3)c(Nc3ccc4c(c3)OCO4)n2c1`: “inactive”; for `CC(C)[C@H](NC(=O)c1ccccc1F)C(=O)Nc1cccc(S(=O)(=O)N2CCOCC2)c1`: “inactive”; for `COc1ccc(-c2nc(CN3CCC(C(=O)NCCN(CC(C)C)CC(C)C)CC3)c(C)o2)cc1OC`: “inactive”.
In the case of `O=C(COC(=O)/C=C/c1ccc(Cl)cc1)NC1CCS(=O)(=O)C1` (stereo not drawn) it was “inactive”; in that of `Cc1cc(Br)cn2c(Cc3ccsc3)c(-c3ccc(C#N)cc3)nc12`, “inactive”; in that of `CCOC(=O)C1C(=O)C=C(c2ccc(OC)cc2)CC1c1ccco1` (stereo not drawn), 11.6 µM (active).
For the compound `CC1CCCC(C)N1C(=O)COC(=O)c1ccccc1C(=O)c1ccccc1` (stereo not drawn), the Potency result is “inactive”.
The same measure for `O=C1c2ccccc2C(c2nc3ccccc3[nH]2)N1c1ccccc1` (stereo not drawn): “inactive”.
The same measure for `COc1ccc(/C=C/C(=O)c2cc(Br)ccc(=O)c2O)cc1`: 14.6 µM (active); for `CCC(C(=O)Nc1c(C)cccc1C)n1c(-c2cc(C)cs2)nc2ccccc21` (stereo not drawn): “inactive”; for `CC(C)(O)C#Cc1ccc(CN2CCC(CO)(CCc3ccccc3)CC2)cc1`: “inactive”.
The same measure for `COc1ccccc1C(=O)NC(CCSC)C(=O)N1CCN(C(C)=O)CC1` (stereo not drawn): “inactive”.
In the case of `O=C(CCCn1c(SCC(=O)c2ccc(F)cc2)nc2ccccc2c1=O)NCc1ccco1`, the Potency is 5.8 µM (active).
For the compound `CN(CC(=O)NCC(c1ccccc1)N1CCCC1)S(=O)(=O)c1ccc(Cl)cc1` (stereo not drawn), the Potency was 20.6 µM (active).
The same measure for `O=C(CSc1nccn1Cc1ccc(Cl)cc1)NCc1ccccc1`: “inactive”; for `CCOC(=O)N1CCc2c(sc3c2C(=O)NC(c2ccccc2F)N3)C1` (stereo not drawn): “inactive”.
As to `CCCCCC(=O)N1C[C@H](O)[C@@H](n2cc(COC(=O)c3ccccc3)nn2)C[C@@H]1c1ccc(C)cc1`, the Potency entry is “inactive”.
